According to PubChem BioAssay (Tox21):
Values joined by “and” are separate entries in the source; they are usually repeats but may differ in a detail not shown here. Equal values may be shown once. Inconclusive results are not listed. Where a call stands in place of a potency, no number is given. Active and inactive are the calls of the source. The call rests on the fitted dose curve; in most records, active means well fitted cell-killing curve with a large enough effect in the repeat runs; inconclusive means weak or mixed curves; inactive means flat fitted curve, though single readings scatter.

test: qHTS assay to identify small molecule antagonists of the estrogen receptor beta (ER-beta) signaling pathway - cell viability counter screen (AID 1259382); settings: ER-beta-UAS-bla HEK293T viability, CellTiter-Glo luminescence, 16 h; series mostly up to 92.4 µM; further: nearly all actives have a fitted effect of over 55% in size
Source text: U.S. Tox21 Program National Center for Advancing Translational Sciences [NCATS] NIH Chemical Genomics Center [NCGC] U.S. Environmental Protection Agency [EPA] National Institutes of Environmental Health Sciences [NIEHS] National Toxicology Program [NTP] U.S. Food and Drug Administration [FDA] Tox21 Assay Overview: Estrogen receptor (ER), a nuclear hormone receptor, plays an important role in development, metabolic homeostasis and reproduction. Two subtypes of ER, ER-alpha and ER-beta, have similar expression patterns with some uniqueness in both types. Endocrine disrupting chemicals (EDCs) and their interactions with steroid hormone receptors like ER causes disruption of normal endocrine function. To identify the compounds that inhibit ER signaling, an ER-beta-UAS-bla GripTite cell line (Life Technologies, Madison, WI, USA) containing a beta-lactamase reporter gene under the control of an UAS response element was used to screen Tox21 10K compound library. The cytotoxicity of the Tox21 compound library against the ER-beta-bla cell line was tested in parallel by measuring the cell viability using CellTiter-Glo assay in the same wells.
Tox21 Assay Protocol Summary: ER-beta-UAS-bla HEK293T cells were dispensed at 2,000 cells/4 uL of assay medium containing 2% charcoal stripped FBS per well into black wall/clear-bottom 1536-well plates using a Multidrop Combi (ThermoFisher Scientific, Waltham, MA) dispenser. After the assay plates were incubated at a 37C and 5% CO2 for 6 hr, 23 nL of compounds dissolved in DMSO, positive controls or DMSO only was transferred to the assay plate by a Pintool station (Kalypsys, San Diego, CA), followed by addition of 1 uL (1nM as final concentration) of 17-beta-estradiol (E2) in assay medium using a Flying Reagent Dispenser (FRD, Aurora Discovery, San Diego, CA). The plates were incubated at 37C and 5% CO2 for 16 hr. Then 1 uL of LiveBLAzer B/G FRET substrate was added using a Flying Reagent Dispenser, the plates were incubated at room temperature for 2 hours, and fluorescence intensity was measured by an Envision plate reader (PerkinElmer, Shelton, CT). For cell viability readout that measures cytotoxicity, 4 uL/well of CellTiter-Glo reagent was added into the assay plates using a FRD. After 30 min incubation at room temperature, the luminescence intensity in the plates was measured using a ViewLux (PerkinElmer) plate reader.
Potency means the concentration at half of the fitted maximal effect.

SMILES | Potency
COc1ccc(O)c(C(C)(C)C)c1 | inactive
CCOP(=O)(OCC)OCC | inactive
CC(C)Nc1nc(Cl)nc(NC(C)C)n1 | inactive
O=C1C(Cl)=C(Cl)C(=O)c2ccccc21 | 19.4 µM (active) and 30.6 µM (active)
CCOC(=O)c1ccccc1N | inactive
OCCOCCO | inactive
ClCC(Cl)CCl | inactive
CC(C)CON=O | inactive
c1ccc(C2CO2)cc1 (stereo not given) | inactive
CCOP(=S)(OCC)SCn1c(=O)oc2cc(Cl)ccc21 | inactive
CC(C)=CC1C(C(=O)OCN2C(=O)C3=C(CCCC3)C2=O)C1(C)C (stereo not given) | inactive
O=P(OCCCl)(OCCCl)OCCCl | inactive
COc1ccc(C=O)cc1OC | inactive
CCN(CC)C(=O)C(C)Oc1cccc2ccccc12 (stereo not given) | inactive
CCCCC(C#N)(Cn1cncn1)c1ccc(Cl)cc1 (stereo not given) | inactive
CCC/C=N/O | inactive
O=[N+]([O-])c1ccc(Nc2ccccc2)cc1 | inactive
N#CC(c1ccccc1)c1ccccc1 | inactive
COP(=S)(OC)Oc1ccc(Sc2ccc(OP(=S)(OC)OC)cc2)cc1 | inactive
CC1CC(=O)O1 (stereo not given) | inactive

SMILES | Potency
Cc1cccc(N=Nc2ccc(N(C)C)cc2)c1 | inactive
N#Cc1nn(-c2c(Cl)cc(C(F)(F)F)cc2Cl)c(N)c1S(=O)C(F)(F)F (stereo not given) | inactive
CC(C)COC(=O)c1ccccc1C(=O)OCC(C)C | inactive
CCCCOC(=O)COC(=O)c1ccccc1C(=O)OCCCC | inactive
CS(=O)(=O)NC(=O)c1cc(Oc2ccc(C(F)(F)F)cc2Cl)ccc1[N+](=O)[O-] | inactive
C[N+](C)(C)C | inactive
NN=C(N)N | inactive
S=c1[nH]c2ccccc2[nH]1 | inactive
O=C1Nc2ccc(Cl)cc2C(c2ccccc2)=NC1O (stereo not given) | inactive
CC1(C)C(C(=O)OC(C#N)c2cccc(Oc3ccccc3)c2)C1(C)C (stereo not given) | inactive
CCOP(=S)(OCC)SCSC(C)(C)C | inactive
Clc1ccccc1-c1nnc(-c2ccccc2Cl)nn1 | inactive
N#Cc1cccnc1 | inactive
CC(C)(c1ccccc1)c1ccc(O)c(C(C)(C)c2ccccc2)c1 | 24.1 µM (active) and 30.6 µM (active)
O=C1CCCO1 | inactive
CCC[CH2][Sn]([Cl])([CH2]CCC)[CH2]CCC | 1.73 µM (active) and 1.93 µM (active)
Cc1cc(Cl)ccc1N=CN(C)C | inactive
COP(=S)(OC)SCn1nnc2ccccc2c1=O | inactive
[CH3][Sn]([Cl])([Cl])[Cl] | inactive
Nc1ncn[nH]1 | inactive
